Results reported in PubChem BioAssay (EPA / NIEHS).
Results filed as inconclusive are left out. The source made the active and inactive calls. How the source made its calls: active means hit-call score of the fitted dose curve at least 0.9, where 1 is the maximum; inconclusive means response in the unintended direction; inactive means score below 0.9.

What was measured:
[1] = biological target: AR (gene 367) (UniProt P10275); assay: ACEA_AR_agonist_80hr: ACEA Biosciences xCELLigence Real-Time Cell Analysis on Androgen Receptor Agonism for Proliferation (AID 2283783);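 further: hits increase impedance growth signal above DMSO baseline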
Sequence of AR (gene 367) (P10275 whole entry, looked up): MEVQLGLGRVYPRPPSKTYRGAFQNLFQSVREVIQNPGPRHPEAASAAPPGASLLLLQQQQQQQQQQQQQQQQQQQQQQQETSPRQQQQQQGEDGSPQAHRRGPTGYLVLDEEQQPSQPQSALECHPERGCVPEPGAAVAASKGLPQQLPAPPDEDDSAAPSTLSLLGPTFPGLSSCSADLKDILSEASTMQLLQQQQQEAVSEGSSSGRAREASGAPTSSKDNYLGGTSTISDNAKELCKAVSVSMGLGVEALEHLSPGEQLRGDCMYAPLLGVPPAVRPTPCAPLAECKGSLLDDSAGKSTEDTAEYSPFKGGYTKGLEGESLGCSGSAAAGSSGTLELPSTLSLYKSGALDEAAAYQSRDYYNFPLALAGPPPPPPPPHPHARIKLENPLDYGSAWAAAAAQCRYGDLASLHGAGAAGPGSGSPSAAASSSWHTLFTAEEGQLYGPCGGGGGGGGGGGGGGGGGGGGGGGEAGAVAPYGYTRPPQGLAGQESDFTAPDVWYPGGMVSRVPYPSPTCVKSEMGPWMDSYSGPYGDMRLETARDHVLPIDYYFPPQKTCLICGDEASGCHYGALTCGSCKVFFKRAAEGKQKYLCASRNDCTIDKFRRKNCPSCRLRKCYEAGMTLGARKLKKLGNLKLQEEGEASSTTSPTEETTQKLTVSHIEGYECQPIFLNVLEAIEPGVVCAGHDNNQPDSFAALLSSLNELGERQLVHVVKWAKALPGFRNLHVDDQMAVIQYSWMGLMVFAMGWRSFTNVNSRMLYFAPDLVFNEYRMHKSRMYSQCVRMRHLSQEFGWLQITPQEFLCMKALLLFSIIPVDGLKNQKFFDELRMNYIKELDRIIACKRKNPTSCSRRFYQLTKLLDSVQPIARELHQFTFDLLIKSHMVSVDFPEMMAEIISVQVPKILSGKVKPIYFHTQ
In short: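 22Rv1 human prostate cancer cells were seeded after preconditioning in assay medium and monitored overnight, then dosed in an eight-point 1:4 dilution series from 100 uM (≤0.5% DMSO). Impedance-based growth was read at 80 h, gain-of-signal versus DMSO.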

[2] = biological target: AR (gene 367) (UniProt P10275); assay: ACEA_AR_antagonist_80hr: ACEA Biosciences xCELLigence Real-Time Cell Analysis on Androgen Receptor Antagonism for Proliferation (AID 2283787);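 further: hits lower the impedance growth signal relative to DMSO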
In short: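 Impedance readout (RT-CES), 80 h post-dose; loss-of-signal vs DMSO baseline. 22Rv1 cells in assay medium. Compounds: 8-pt 1:4 series, max 100 uM final, up to 0.5% DMSO; n = 2.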

[3] = STM_H9_NormalizedViability: Cytotoxicity Assessment at 120 hours in the Stemina devTOX quickPredict H9 human embryonic stem cell (hESC)-based Assay (AID 2283784)
In short: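 Chemicals are tested blinded on H9 human embryonic stem cells in the pluripotent state, with medium exchanged daily. After background correction, fluorescence from CellTiter-Fluor is scaled against 0.1% DMSO wells, and decreases are scored.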

[4] = ATG_M_06_XSP1: Attagene TRANS-FACTORIAL Multi-Species (XSP1) HepG2 Assay for M06 Transcription Factor (Internal Marker) (AID 2283790)
In short: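 Transfected HepG2 multi-reporter system treated 24 h in the presence of 3 nM 6-alpha-fluorotestosterone. The M06 internal marker transcript was quantified by RT-PCR with capillary electrophoresis as a background control, and gain of signal was scored versus DMSO.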

[5] = ATG_M_61_XSP1: Attagene TRANS-FACTORIAL Multi-Species (XSP1) HepG2 Assay for M61 Transcription Factor (Internal Marker) (AID 2283797)
In short: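 HepG2 cells transiently transfected with multiplexed GAL4-driven reporter units, dosed 24 h with 3 nM 6-alpha-fluorotestosterone present. Reporter mRNA quantified by RT-PCR, 6-FAM labelling, HpaI digestion and capillary electrophoresis; internal-marker background control, gain of signal versus DMSO.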

[6] = biological target: Peroxisome proliferator-activated receptor gamma (Homo sapiens) (UniProt P37231); assay: ATG_hPPARg_XSP1: Attagene TRANS-FACTORIAL Multi-Species (XSP1) HepG2 Assay for human Peroxisome Proliferator-activated Receptor gamma (PPARg) (AID 2283800)
Sequence of Peroxisome proliferator-activated receptor gamma (Homo sapiens) (P37231 whole entry, looked up, the tested form may be a part): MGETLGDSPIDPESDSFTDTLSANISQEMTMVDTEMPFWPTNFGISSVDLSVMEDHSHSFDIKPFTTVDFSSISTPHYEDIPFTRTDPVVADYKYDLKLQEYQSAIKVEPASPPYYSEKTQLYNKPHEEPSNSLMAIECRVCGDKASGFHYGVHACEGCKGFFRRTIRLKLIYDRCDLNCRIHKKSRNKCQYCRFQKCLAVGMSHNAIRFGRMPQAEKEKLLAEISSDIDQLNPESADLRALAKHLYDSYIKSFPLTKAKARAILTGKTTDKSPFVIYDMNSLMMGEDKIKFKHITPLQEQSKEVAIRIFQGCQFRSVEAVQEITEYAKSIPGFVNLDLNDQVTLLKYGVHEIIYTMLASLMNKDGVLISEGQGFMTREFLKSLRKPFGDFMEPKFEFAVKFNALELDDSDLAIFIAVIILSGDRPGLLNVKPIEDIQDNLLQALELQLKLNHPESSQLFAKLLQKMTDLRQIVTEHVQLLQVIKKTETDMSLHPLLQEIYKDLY
In short: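 HepG2 cells transiently transfected with GAL4-UAS reporter units carrying chimeric NR-Gal4 proteins; 3 nM 6-alpha-fluorotestosterone present. After 24 h dosing, reporter mRNA quantified by RT-PCR and capillary electrophoresis; gain of signal relative to DMSO.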

[7] = biological target: human Thyroid hormone Receptor alpha (TRa), THRA (gene 7067) (UniProt P10827); assay: ATG_hTRa_XSP1: Attagene TRANS-FACTORIAL Multi-Species (XSP1) HepG2 Assay for human Thyroid hormone Receptor alpha (TRa) (AID 2283805)
Sequence of human Thyroid hormone Receptor alpha (TRa), THRA (gene 7067) (P10827 whole entry, looked up, the tested form may be a part): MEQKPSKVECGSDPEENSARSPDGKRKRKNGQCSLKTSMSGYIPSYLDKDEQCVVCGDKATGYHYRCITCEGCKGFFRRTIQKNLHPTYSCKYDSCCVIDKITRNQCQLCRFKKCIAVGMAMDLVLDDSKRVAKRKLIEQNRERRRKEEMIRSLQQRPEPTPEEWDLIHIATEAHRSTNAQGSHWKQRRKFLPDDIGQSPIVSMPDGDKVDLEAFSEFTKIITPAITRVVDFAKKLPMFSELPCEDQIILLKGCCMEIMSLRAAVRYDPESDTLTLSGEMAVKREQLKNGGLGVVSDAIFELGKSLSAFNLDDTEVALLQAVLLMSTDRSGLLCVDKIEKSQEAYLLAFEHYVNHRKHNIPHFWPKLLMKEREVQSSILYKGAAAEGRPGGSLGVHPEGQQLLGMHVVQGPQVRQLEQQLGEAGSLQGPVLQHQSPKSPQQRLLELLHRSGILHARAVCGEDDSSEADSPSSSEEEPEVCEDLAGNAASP
In short: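 HepG2 cells transiently transfected with GAL4-UAS reporter units expressing chimeric NR-Gal4 proteins, dosed 24 hours with 3 nM 6-alpha-fluorotestosterone present. Reporter mRNA measured by RT-PCR and capillary electrophoresis; gain of signal fitted versus DMSO.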

[8] = system: turtle Thyroid Hormone Receptor, alpha (TRa), gene 101949057; assay: ATG_trTRa_XSP1: Attagene TRANS-FACTORIAL Multi-Species (XSP1) HepG2 Assay for turtle Thyroid Hormone Receptor, alpha (TRa) (AID 2283806)
In short: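 HepG2 cells transiently transfected with GAL4-UAS reporter units and chimeric receptor-Gal4 constructs, with 3 nM 6-alpha-fluorotestosterone present. Reporter mRNA was quantified 24 h after dosing by RT-PCR, 6-FAM labelling and capillary electrophoresis; gain of signal versus DMSO.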

[9] = system: zebrafish Peroxisome Proliferator-activated Receptor gamma (PPARg), gene 557037; assay: ATG_zfPPARg_XSP1: Attagene TRANS-FACTORIAL Multi-Species (XSP1) HepG2 Assay for zebrafish Peroxisome Proliferator-activated Receptor gamma (PPARg) (AID 2283801)
In short: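 HepG2 cells transiently transfected with GAL4-UAS reporter units including a zebrafish PPARg–GAL4 chimera, dosed 24 h with 3 nM 6-alpha-fluorotestosterone present. Reporter mRNA quantified by RT-PCR, FAM labelling, HpaI digestion and capillary electrophoresis; induction versus DMSO.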

[10] = biological target: Nuclear receptor subfamily 1 group I member 2 (Mus musculus) (UniProt O54915); assay: ATG_mPXR_XSP1: Attagene TRANS-FACTORIAL Multi-Species (XSP1) HepG2 Assay for mouse Pregnane X Receptor (PXR) (AID 2283803)
Sequence of Nuclear receptor subfamily 1 group I member 2 (Mus musculus) (O54915 whole entry, looked up, the tested form may be a part): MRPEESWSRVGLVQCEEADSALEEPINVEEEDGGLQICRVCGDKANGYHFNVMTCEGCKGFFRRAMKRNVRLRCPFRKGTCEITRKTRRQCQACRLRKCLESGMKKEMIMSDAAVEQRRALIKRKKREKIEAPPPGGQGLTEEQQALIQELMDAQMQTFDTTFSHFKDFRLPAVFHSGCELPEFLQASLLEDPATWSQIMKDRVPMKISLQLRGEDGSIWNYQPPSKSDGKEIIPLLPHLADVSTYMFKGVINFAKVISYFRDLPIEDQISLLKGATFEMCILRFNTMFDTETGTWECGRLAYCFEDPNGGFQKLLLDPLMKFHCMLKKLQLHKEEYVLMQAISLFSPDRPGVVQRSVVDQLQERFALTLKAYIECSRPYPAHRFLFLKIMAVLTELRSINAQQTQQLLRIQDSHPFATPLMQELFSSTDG
In short: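 Transiently transfected HepG2 cells expressing a receptor-Gal4 chimera drive a GAL4-UAS reporter; 3 nM 6-alpha-fluorotestosterone included. Reporter mRNA read 24 h post-dose by RT-PCR and capillary electrophoresis; gain of signal relative to DMSO.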

In the case of `CC1COC(=O)O1` (stereo unspecified), the outcome [1] is reported as “inactive” and the outcome [2] is reported as “inactive”.

With `CCCCCCOC(C)=O` the outcome [3] was “inactive”.

For `CCOC(=O)C=Cc1ccccc1`, the outcome [3] was “inactive”.

For `CC(=O)OC/C=C(C)/C=C/C=C(C)/C=C/C1=C(C)CCCC1(C)C`, the AC50 [3] was 87.5 µM (active).

With `CCC(C)(C)C1CCC(=O)CC1` the outcome [1] was “inactive” and the outcome [2] was “inactive”.

For `CC(CCO)CC(C)(C)C` (stereo unspecified), the outcome [2] was “inactive”.

In the case of `C#C[C@]1(O)CC[C@H]2[C@@H]3CCc4cc(O)ccc4[C@H]3CC[C@@]21C`, the outcome [4] is reported as “inactive”, the outcome [5] is reported as “inactive” and the outcome [6] is reported as “inactive”. The outcome [7] was “inactive” and the outcome [8] was “inactive”.

In the case of `CC(C)(C)c1cccc(O)c1`, the outcome [2] is reported as “inactive”.

In the case of `CCCCCCCCCCOC(=O)c1ccccc1C(=O)OCCCCCCCC`, the outcome [2] is reported as “inactive”.

In the case of `COC(=O)c1ccc(C(=O)OC)cc1`, the outcome [3] is reported as “inactive”.

In the case of `CC1=CCC(C(C)(C)O)CC1` (stereo unspecified), the AC50 [2] is reported as 7.98 µM (active).

With `CCCCOCCOCCOCCO` the outcome [3] was “inactive”.

For `CCCCCCOc1ccc(O)cc1`, the AC50 [2] was 13.3 µM (active).

With `CC/C(=C(\c1ccccc1)c1ccc(OCCN(C)C)cc1)c1ccccc1` the outcome [4] was “inactive”, the outcome [5] was “inactive” and the outcome [6] was “inactive”. The outcome [9] was “inactive”, the outcome [10] was “inactive” and the outcome [7] was “inactive”.

With `COC(=O)c1cccc(C(=O)OC)c1` the outcome [2] was “inactive”.

In the case of `CC(=O)N(C)C`, the outcome [2] is reported as “inactive”.

With `O=C(O)c1ccccc1O` the AC50 [3] was 7090 µM (active).

In the case of `COc1cc(OC)c2ccc(=O)oc2c1`, the AC50 [2] is reported as 3.3 µM (active).

With `CC(C)(CO)CO` the outcome [1] was “inactive” and the outcome [2] was “inactive”.
